Measured values as given in PubChem BioAssay (NCI).
The panel holds about 83,000 compounds, 20% with a hit somewhere; the sample as a whole holds those more often.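 Negative percent growth values reflect cell death: -40 means 40% of the cells present at the start died, and -100 means all died.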 Active and inactive are the calls of the source. Rule for the calls: active = growth percent below 10; inactive = the rest.

test system: A549/ATCC NSCLC; assay: NCI-60 one-dose screen, 48 h (100 = growth as untreated, 0 = no growth, -100 = all killed); settings: 10 µM unless noted

Row | SMILES | growth
1 | C/C(CCC(=O)O)=N/Nc1ccc([N+](=O)[O-])cc1 | 54% (inactive)
2 | Nc1nc2c(c3ncncc13)C(c1cccc(C(F)(F)F)c1)Cc1ncncc1-2 (stereo not given) | 39.8% (inactive)
3 | COc1ccc(-c2nc(SCC(C)C)nc(Nc3ccc([N+](=O)[O-])cc3)c2C#N)cc1 | 61.5% (inactive)
4 | Cn1c2c(cc(S(=O)(=O)c3ccccc3)c1=O)CCc1c-2cnn1-c1ccc(Cl)cc1 | 8.48% (active)
5 | Nc1nc2c(c3cnccc13)C(c1cccc(Cl)c1)Cc1cnccc1-2 (stereo not given) | 13.6% (inactive)
6 | CCCCCSc1ccc2nc(NC(=O)OCCC)sc2c1 | 46.4% (inactive)
7 | CCCCCSc1ccc2nc(NC(=O)OCC)sc2c1 | 34.6% (inactive)
8 | Cc1c(Cc2ccccc2)c(=O)oc2c(C)c(OCc3n[nH]c(=S)o3)ccc12 | 26.9% (inactive)
9 | CCOC(=O)c1c(C)oc2ncnc(Nc3ccc(C(=O)NCCc4ccccc4)cc3)c12 | 56.6% (inactive)
10 | COc1cc(/C=C/C(=O)c2ccc(F)cc2)ccc1OCCCCOc1cc2c(cc1OC)C(=O)N1CCCC1C=N2 (stereo not given) | 45.9% (inactive)
11 | C=C(C)[C@@H]1CC[C@]2(COC(=O)c3ccccc3C(=O)O)CC[C@]3(C)[C@H](CC[C@@H]4[C@@]5(C)CCCNC(C)(C)[C@@H]5CC[C@]43C)[C@@H]12 | 61.4% (inactive)
12 | O=C(CCCC(=O)Nc1ccc(Cn2nnc3cc(Cl)c(Cl)cc32)cc1)Nc1ccc(CN2N=NC3C=C(Cl)C(Cl)=CC32)cc1 (stereo not given) | 74.5% (inactive)
13 | CCS(=O)(=O)OCCO[C@H]1Cc2cc3ccc(=O)oc3cc2OC1(C)C | 97.3% (inactive)
14 | O=C1Nc2ccccc2/C1=C/c1cn(CC(O)Cn2cc(/C=C3\C(=O)Nc4ccccc43)c3ccccc32)c2ccccc12 (stereo not given) | -11.6% (active)
15 | COC(=O)Nc1nc2ccc(C(=O)c3ccccc3N(C)C3COC3)cc2[nH]1 | 42.4% (inactive)
16 | COC(=O)/C=C/c1cc(O)c2oc(-c3ccc(O)c(O)c3)c(C(=O)OC)c2c1 | 57.2% (inactive)
17 | CC(C)OC(=O)[C@H](C)N[P@@](=O)(OC[C@@]1(C)O[C@@H](n2cc(F)c(N)nc2=O)C[C@@H]1O[P@](=O)(N[C@@H](C)C(=O)OC(C)C)Oc1ccccc1)Oc1ccccc1 | 92.2% (inactive)
18 | COc1cc2ncnc(Nc3ccc4c(cnn4C(=O)Nc4ccccc4)c3)c2cc1OC | 72.9% (inactive)
19 | Cc1nnc(/N=C2\NC(=O)/C(=C/C=C/c3ccccc3)S2)s1 | 39.8% (inactive)
20 | COC(c1ccccc1)C(Br)C(=O)c1ccccc1 (stereo not given) | 95.3% (inactive)

Row | SMILES | growth
21 | O=C1c2ccccc2CCc2ccccc21 | 98.5% (inactive)
22 | COc1cc2ncnc(-n3ncc4cc(NC(=O)Nc5ccccc5)ccc43)c2cc1OC | 24.1% (inactive)
23 | COc1cc(-c2cc3cnccc3c3nc(N)c4ccncc4c23)cc(OC)c1OC | 42.5% (inactive)
24 | COc1cc(OC)c(NC(=O)n2ncc3cc(Nc4ncnc5ccccc45)ccc32)cc1Cl | 80.3% (inactive)
25 | COc1cc(OC)cc(-c2ccc(-c3ccc(C(=N)N)cc3)s2)c1 | -41.5% (active)
26 | CC1(C)NCCC[C@]2(C)[C@H]3CC=C4[C@@H]5C[C@](C)(COC(=O)c6ccccc6C(=O)O)CC[C@]5(C)CC[C@@]4(C)[C@]3(C)CC[C@@H]12 | 56.7% (inactive)
27 | Nc1ncn([C@@H]2O[C@H](CO)[C@@H](O)C2(F)F)c(=O)n1 | 37.9% (inactive)
28 | CCOC(=O)c1cc(C(=O)c2ccc(Br)cc2)n2cc(C)cc(C)c12 | 75.7% (inactive)
29 | Nc1nc2c(c3cnccc13)C(c1cccc(Br)c1)Cc1cnccc1-2 (stereo not given) | 13.2% (inactive)
30 | O=C1/C(=C\c2cn(-c3nc(N4CCOCC4)nc(N4CCOCC4)n3)c3ccccc23)c2ccccc2N1c1c(Cl)cccc1Cl | 68.4% (inactive)
31 | COc1cc2ncnc(-n3ncc4cc(NC(=O)Nc5ccc(Cl)c(C)c5)ccc43)c2cc1OC | 99.9% (inactive)
32 | CC1=C[C@@H]2c3c(c(O)c(O)c4oc5cc(O)cc(O)c5c(=O)c34)[C@@H](c3cc(O)c(O)c4oc5cc(O)cc(O)c5c(=O)c34)[C@@H]2C(C)(C)C1 | 9.43% (active)
33 | N=C(N)c1ccc(-c2ccc(-c3cc(Cl)cc(Cl)c3)s2)cc1 | -50.8% (active)
34 | COc1cc2ncnc(-n3ncc4cc(NC(=O)Nc5ccc(Cl)c(Cl)c5)ccc43)c2cc1OC | 0.341% (active)
35 | COC1=CC(c2ccc[nH]2)=N/C1=C\c1[nH]c(C)c(C(=O)CCCCC(=O)NC(C)(C)C)c1C | 11.4% (inactive)
36 | CC1=NN(c2cccc(Cl)c2)C(=O)/C1=C\c1cn(-c2nc(N3CCOCC3)nc(N3CCOCC3)n2)c2ccccc12 | 99.2% (inactive)
37 | O=C(Nc1ccccc1)Nc1ccc(Nc2ncnc3sc4c(c23)CCCC4)cc1 | 73.9% (inactive)
38 | O=c1c(N=Nc2nccs2)c(-c2ccccc2)[nH]n1-c1nc(-c2ccccc2)cs1 | 36.3% (inactive)
39 | CCOP1(=O)CC(C)=C(Cl)C(P(=O)(O)O)C1 (stereo not given) | 94.8% (inactive)
40 | Cc1ccc(OCCn2ccc(=O)n(CCOc3ccc(Cl)cc3C(=O)c3cc(C)cc(C)c3)c2=O)cc1 | 41.7% (inactive)
